# Laboratory results: PubChem BioAssay (NCI)
# The panel holds about 83,000 compounds, 20% with a hit somewhere; the sample as a whole holds those more often.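 Negative percent growth values reflect cell death: -40 means 40% of the cells present at the start died, and -100 means all died.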 A number with no mark means an inactive call. The source made the active and inactive calls. How the source made its calls: active means growth percent below 10; inactive means the rest.
# Experiments:
# Assay in all cases: NCI-60 one-dose screen, 48 h (100 = growth as untreated, 0 = no growth, -100 = all killed)
# Conditions in all cases: 10 µM unless noted
# SR leukemia = system: SR leukemia
# RPMI-8226 leukemia = system: RPMI-8226 leukemia
# OVCAR-8 ovarian = system: OVCAR-8 ovarian
# OVCAR-5 ovarian = system: OVCAR-5 ovarian
# OVCAR-4 ovarian = system: OVCAR-4 ovarian
# SK-OV-3 ovarian = system: SK-OV-3 ovarian
# IGROV1 ovarian = system: IGROV1 ovarian
# OVCAR-3 ovarian = system: OVCAR-3 ovarian
# HS 578T breast = system: HS 578T breast
# NCI/ADR-RES ovarian = system: NCI/ADR-RES ovarian
SMILES,growth (SR leukemia),growth (RPMI-8226 leukemia),growth (OVCAR-8 ovarian),growth (OVCAR-5 ovarian),growth (OVCAR-4 ovarian),growth (SK-OV-3 ovarian),growth (IGROV1 ovarian),growth (OVCAR-3 ovarian),growth (HS 578T breast),growth (NCI/ADR-RES ovarian)
Cc1cc(=O)[nH]c2c(C#N)cnn12,112%,101%,98.7%,97.7%,111%,106%,97.2%,101%,92.6%,102%
COc1ccc2c3c([nH]c2c1)C(=O)c1nc(C)ccc1C3=O,37.4%,45.4%,48.5%,85%,25.7%,76.3%,28.8%,-13.9% (active),84.9%,44.3%
O=C(Nn1c2c(sc1=Nc1ccccc1)C(=O)c1ccccc1C2=O)c1cc2ccc1CCc1ccc(cc1)CC2,61.1%,75.2%,62.2%,110%,69.4%,76.3%,48.8%,64.8%,78.9%,70.2%
Oc1c(Cl)cc(Cl)c2ccc(Cn3cc(-c4ccc(C(F)(F)F)cc4)nn3)nc12,-16.8% (active),0.831% (active),70.7%,88.7%,62.2%,104%,78.9%,-16.1% (active),87.7%,100%
O=C1/C(=C/c2ccc(F)cc2)COc2ccc(O)cc21,1.11% (active),-19% (active),87.4%,96.9%,93.4%,123%,84.9%,92.4%,94.1%,93.2%
O=C(CSc1nc2ccc([N+](=O)[O-])cc2[nH]1)Nc1cccc(C(F)(F)F)c1,14.5%,-11.8% (active),13.8%,63.5%,12%,27.1%,41%,20.7%,24.8%,21.9%
COC1C[C@H](O[C@@H]2C[C@H](O[C@@H]3C[C@H](O[C@@H]4C(=O)c5c(cc6cc(O[C@H]7C[C@@H](O[C@H]8C[C@@H](O)[C@H](O)C(C)O8)[C@H](O)C(C)O7)c(C)c(O)c6c5O)C[C@H]4C(OC)C(=O)[C@@H](O)[C@@H](C)O)OC(C)[C@H]3O)OC(C)[C@@H]2O)OC(C)[C@@H]1O (stereo not given in full),10.2%,-1.8% (active),2.54% (active),14.2%,12.1%,16.6%,9.46% (active),3.14% (active),7.26% (active),82.4%
O=C1/C(=C/c2ccc(F)cc2)COc2ccc(O)c(O)c21,18.9%,-2.78% (active),6.23% (active),1.54% (active),43%,69.1%,-21.8% (active),-2.58% (active),21.5%,1.04% (active)
CC(C)c1ccc(COCc2cc(CN3CCCC3)c(O)c3ncccc23)cc1,-6.27% (active),-21.4% (active),-10.8% (active),32.8%,-6.36% (active),-16.4% (active),9.42% (active),-34.2% (active),41.6%,-51.2% (active)
CN1C(=O)N(C)C2Nn3c(s/c(=C\c4ccc(C(F)(F)F)cc4)c3=O)=NC21 (stereo not given),96.9%,106%,108%,103%,102%,111%,101%,106%,105%,99.8%
COc1cc(-c2nc(SCC(C)C)nc(Nc3cccc4ccccc34)c2C#N)cc(OC)c1OC,40.7%,91.2%,92.1%,109%,87.6%,110%,106%,117%,106%,98.8%
O=C(NNC(=O)c1ccc(-n2cc(-c3ccccc3)nn2)cc1)Nc1ccccc1,110%,102%,95.9%,120%,104%,85.2%,103%,114%,92.2%,107%
O=C(Cn1c(-c2ccc([N+](=O)[O-])cc2)nc2ccccc21)NNC(=O)c1cccnc1,75.9%,77.6%,85.1%,101%,96.5%,102%,63.3%,97.3%,101%,87.9%
COc1ccc2[nH]cc(-c3nc(-c4c[nH]c5ccncc45)cs3)c2c1,0.735% (active),-20% (active),38.6%,45.3%,47.3%,86.3%,64.7%,-13.2% (active),93.2%,59.9%
